# Records with an inconclusive call do not appear. Entries that show only a call come without a potency. Values without a mark were called inactive. Calls of active or inactive are those of the source. Calls follow the shape of the dose curve; as a rule, active = well fitted curve in the direction sought with a large enough effect; inconclusive = small, poorly fitted or top-dose-only effect, or another doubt; inactive = no such curve, though single readings can be large; an effect the other way counts as inactive or inconclusive.
# How the values were obtained:
# [1] = P-glycoprotein substrates identified in KB-3-1 adenocarcinoma cell line, qHTS therapeutic library screen (AID 1346986); details: KB-3-1 parental cells viability, CellTiter-Glo, 72 h; series mostly up to 44.5 µM; also: nearly all actives have a fitted effect of over 60% in size;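 also: potency is for cytotoxicity meaning loss of cell viability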
# How it was run: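 Using luminescence to quantify ATP, parental and P-gp-overexpressing KB cells were compared after 72 h compound titration. KB-8-5-11 was also run with the P-gp inhibitor tariquidar.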
# [2] = P-glycoprotein substrates identified in KB-8-5-11 adenocarcinoma cell line, qHTS therapeutic library screen (AID 1346987); details: KB-8-5-11 (P-gp overexpressing) viability, CellTiter-Glo, 72 h; series mostly up to 44.5 µM; also: nearly all actives have a fitted effect of over 65% in size
# How it was run: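 In this qHTS, P-gp-rich KB-8-5-11 cells received library compounds across a concentration range. Viability was quantified by luminescence after 72 h at 37 degree C.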
# Potency is read from the fitted curve at half-maximal effect.
structure (smiles),measurement,setting,value
CC(C)(C)c1ccc(S(=O)(=O)Nc2ccc(Cl)cc2C(=O)c2cc[n+]([O-])cc2)cc1,Potency,[1],inactive
same,Potency,[2],inactive
COc1c2cc(c(O)c1OC)-c1cc(ccc1O)CCC(O)CCCC2 (configuration not stated),Potency,[1],inactive
CC(=O)CC1CCC(C(C)C(=O)OCC(O)CO)O1 (configuration not stated),Potency,[1],inactive
same,Potency,[2],inactive
C=CC1C(OC2OC(CO)C(O)C(O)C2O)OC=C(C(=O)OC)C1CC(=O)OCC1C(C)C(O)CC1C(CO)COC(=O)CC1C(C(=O)O)=COC(OC2OC(CO)C(O)C(O)C2O)/C1=C\C (configuration not stated),outcome,[1],inactive [at 9.29 µM]
same,"activity change, negative = cytotoxicity",[2],-0.744% [at 9.29 µM]
CC1=C2C(O)C(=O)OC(c3ccoc3)C2(C)CCC1O (configuration not stated),Potency,[1],inactive
same,Potency,[2],inactive
CS(=O)(=O)c1ccc([C@H](CC2CCCC2)C(=O)Nc2nccs2)cc1,Potency,[1],inactive
CC(C)(F)C[C@@H](N[C@@H](c1ccc(-c2ccc(S(C)(=O)=O)cc2)cc1)C(F)(F)F)C(=O)NC1(C#N)CC1,Potency,[1],inactive
Cc1cc(Nc2nc(NC(C)c3ncc(F)cn3)ncc2Cl)n[nH]1 (configuration not stated),Potency,[1],inactive
COC(=O)[C@H](O)[C@H]1C(C)(C)[C@H](OC(=O)C(C)C)[C@@]2(O)C(=O)[C@]1(C)C1CC[C@]3(C)C(CC(=O)O[C@H]3c3ccoc3)[C@]13O[C@@H]32 (some centres not stated),Potency,[1],inactive
COc1nc2sc(C(=O)NC3CC3)c(N)c2c(C)c1Cl,Potency,[1],inactive
same,Potency,[2],inactive
C[C@H](N)C(=O)N[C@@H](Cc1ccc(O)cc1)C(=O)N1CCC[C@H]1C(=O)NCC(=O)N[C@@H](CCCCN)C(=O)N[C@@H](Cc1ccccc1)C(N)=O,outcome,[1],inactive [at 9.29 µM]
CC(=O)O[C@@H]1c2c3c(cc(O)c2C(=O)O[C@@H]1C)O[C@@]1(C)[C@@H](O)C[C@H]2C(C)(C)C(=O)C=C[C@]2(C)[C@@H]1C3,Potency,[1],inactive
NC(=O)c1csc(C2OC(CO)C(O)C2O)n1 (configuration not stated),Potency,[1],inactive
same,Potency,[2],inactive
C[C@@H](O)[C@H](NC(=O)c1ccc(C#Cc2ccc(CN3CCOCC3)cc2)cc1)C(=O)NO,Potency,[1],inactive
CC(=O)N1CCN(C(=O)Cc2ccc(Nc3ncc(F)c(Nc4ccc(C(=O)Nc5ccccc5Cl)cc4)n3)cc2)CC1,Potency,[1],2910 nM (active)
CCOc1ccc(NC(=S)N2CCC(C(O)(c3ccccc3)c3ccccc3)CC2)cc1,Potency,[1],inactive
same,Potency,[2],inactive
Cc1c(CN2CCN(C(=O)C(C)O)CC2)sc2c(N3CCOCC3)nc(-c3cnc(N)nc3)nc12 (configuration not stated),Potency,[1],259 nM (active)
same,Potency,[2],820 nM (active)
C[C@@H]1N[C@H]2N(C1=O)c1ccccc1[C@@]2(O)C[C@@H]1C(=O)N[C@@H](C)c2nc3ccccc3c(=O)n21,Potency,[1],inactive
C=C1[C@H](OC(C)=O)[C@H]2[C@@H](OC(C)=O)[C@](C)(OC(C)=O)C[C@]2(OC(C)=O)C(=O)[C@H](C)/C=C/C(C)(C)C(=O)[C@H](OC(=O)C(C)C)[C@H]1OC(C)=O,Potency,[1],inactive
C=C1[C@@H]2CC[C@@H]3[C@@](CCC4C(C(=O)O)(C(=O)O)C[C@@H](O[C@@H]5O[C@H](CO)[C@@H](O)[C@H](O)[C@H]5OC(=O)CC(C)C)C[C@]43C)(C2)[C@H]1O (some centres not stated),Potency,[1],inactive
same,Potency,[2],inactive
CC(CO)C1CCC2(C)CC3C(CO)CC(O)C3C(C)(O)C/C=C/12 (configuration not stated),Potency,[1],inactive
same,Potency,[2],inactive
Cc1nc(NC(=O)N2CCCC2C(N)=O)sc1-c1csc(C(C)(C)C)n1 (configuration not stated),Potency,[1],inactive
CC12CCC(=O)C=C1C(O)CC1C2C(O)CC2(C)C1CC[C@]2(O)C(=O)CO (some centres not stated),outcome,[1],inactive [at 9.29 µM]
same,outcome,[2],inactive [at 9.29 µM]
O=C(O)Cc1cn(C2OCC(O)C(O)C2O[C@@H]2O[C@H](CO)[C@@H](O)[C@H](O)[C@H]2O)c2ccccc12 (some centres not stated),Potency,[1],inactive
same,Potency,[2],inactive
COc1c2c(c(C)c3c1C(=O)OC3)OC1(C)CC(O)C(C(C)(C)O)C(C)(CCC(=O)O)C1C2 (configuration not stated),Potency,[1],inactive
same,Potency,[2],inactive
CCOCc1cc(OC)c(-c2ccc(C[C@H](NC(=O)c3c(F)cccc3F)C(=O)O)cc2)c(OC)c1,Potency,[1],inactive
Nc1ccc(/C=C/C(=O)NCc2cc3cc(-c4ccc(C(=O)N5CCC(F)(F)CC5)cc4)cc(-c4ccc(F)cc4)c3o2)cn1,Potency,[1],517 nM (active)
O=C(O)[C@H](Cc1ccc(Nc2nccc3ccncc23)cc1)NC1=C(Br)C(=O)C12CCCCC2,Potency,[1],inactive
same,Potency,[2],inactive
CCc1c(-c2ccccc2)c(-c2ccccc2)nn1-c1ccccc1-c1cccc(OCC(=O)O)c1,Potency,[1],inactive
same,Potency,[2],inactive
COC(=O)C1=CO[C@@H](O[C@@H]2O[C@H](CO)[C@@H](O)[C@H](O)[C@H]2O)[C@H]2[C@@H]1C=C[C@@]21C=C([C@H](C)O)C(=O)O1,Potency,[1],inactive
C=C[C@H]1C(O[C@@H]2O[C@H](CO)[C@@H](O)[C@H](O)[C@H]2O)OC=C2C(=O)N3CCc4c([nH]c5ccccc45)C3CC21 (some centres not stated),Potency,[1],inactive
same,Potency,[2],inactive
C=C[C@@]12COC(=O)C(=C)C1[C@@H](O)[C@H](C(=C)C(=O)OC)[C@@H](OC(=O)C(=C)CO)C2 (some centres not stated),Potency,[1],inactive
same,Potency,[2],inactive
CCOc1cc(C)c(Cl)cc1S(=O)(=O)n1cnc2ccccc21,Potency,[1],inactive
CC1=CCC(C(C)(C)O[C@@H]2O[C@H](CO[C@@H]3O[C@@H](C)[C@H](O)[C@@H](O)[C@H]3O)[C@@H](O)[C@H](O)[C@H]2O)CC1 (some centres not stated),Potency,[1],inactive
same,Potency,[2],inactive
CC1(C=O)CC[C@]2(C(=O)O[C@@H]3O[C@H](CO)[C@@H](O)[C@H](O)[C@H]3O)CC[C@]3(C)C(=CCC4[C@@]5(C)C[C@H](O)[C@H](O[C@@H]6OC[C@@H](O)[C@H](O)[C@H]6O)[C@@](C)(CO)C5CC[C@]43C)C2C1 (some centres not stated),outcome,[1],inactive [at 9.29 µM]
O=C(O[C@H]1[C@@H]2C=CO[C@@H](O[C@@H]3O[C@H](CO)[C@@H](O)[C@H](O)[C@H]3O)[C@@H]2[C@@]2(CO)O[C@@H]12)c1ccccc1,Potency,[1],inactive
same,Potency,[2],inactive
COc1ccc(CNC(=O)c2cc(-c3cncc(C)c3)ncc2-c2nccs2)nc1OC,Potency,[1],inactive
O=C(Nc1ccc(-c2ccncc2)cc1)N[C@H](CO)c1ccccc1,Potency,[1],inactive
OC[C@H]1O[C@@H](OC(CCCCc2ccc(O)cc2)CCc2ccc(O)cc2)[C@H](O)[C@@H](O)[C@@H]1O (some centres not stated),Potency,[1],inactive
same,Potency,[2],inactive
C[C@@H]1O[C@@H](O[C@H]2[C@@H]3C=CO[C@@H](O[C@@H]4O[C@H](CO)[C@@H](O)[C@H](O)[C@H]4O)[C@@H]3[C@@]3(CO)O[C@@H]23)[C@H](OC(=O)/C=C/c2ccccc2)[C@H](O)[C@H]1O,Potency,[1],inactive
same,Potency,[2],inactive
CC(=O)c1cc2c(cc1O)OC(C)(C)C=C2,Potency,[1],inactive
same,Potency,[2],inactive
COC(=O)C1=CO[C@@H](O[C@@H]2O[C@H](CO[C@@H]3O[C@H](COC(=O)/C=C/c4cc(OC)c(O)c(OC)c4)[C@@H](O)[C@H](O)[C@H]3O)[C@@H](O)[C@H](O)[C@H]2O)[C@@H]2C(CO)=CC[C@H]12,Potency,[1],inactive
same,Potency,[2],inactive
CC1=C(C(=O)OCc2ccccc2)C(c2ccc(-c3ccccc3)cc2)NC(=O)N1CCCCCC(=O)O (configuration not stated),Potency,[1],inactive
same,Potency,[2],inactive
CC(=O)OCC1(O)CCC2C(COC3OC(CO)C(O)C(O)C3OC(=O)/C=C/c3ccc(O)cc3)=COC(OC(=O)CC(C)C)C21 (configuration not stated),Potency,[1],inactive
same,Potency,[2],inactive
COC(=O)C(C)C1CCC2(C)C(=O)C=CC(C)(O)C2C1O (configuration not stated),Potency,[1],inactive
same,Potency,[2],inactive
CC1CCC23COC(=O)C2=CC(O)CC3C1(C)CCC1=CC(O)OC1=O (configuration not stated),Potency,[1],inactive
same,Potency,[2],inactive
Cn1cc(-c2ccc3nnc(Sc4ccc5nn(C)cc5c4)n3n2)cn1,Potency,[1],inactive
same,Potency,[2],inactive
[N-]=[N+]=N[C@]1(CO)O[C@@H](n2ccc(=O)[nH]c2=O)[C@@H](O)[C@@H]1O,Potency,[1],inactive
same,Potency,[2],inactive
CC12CCC3c4ccc(O)cc4CCC3C1CC(OC1OC(C(=O)O)C(O)C(O)C1O)C2O (configuration not stated),Potency,[1],inactive
same,Potency,[2],inactive
CC/C=C\CC1C(=O)C=CC1(CCCCCCCC(=O)O)OC(C)=O (configuration not stated),Potency,[1],inactive
same,Potency,[2],inactive
COC(=O)C1=COC(OC2OC(CO)C(O)C(O)C2O)C2C1C=CC2(O)CO (configuration not stated),Potency,[1],inactive
same,Potency,[2],inactive
CC1OC(O[C@H]2CC[C@@]3(C)C(CC[C@]4(C)C3CC=C3C5CC(C)(C)CC[C@]5(C(=O)OC5OC(CO)C(OC6OC(COC7OCC(O)C(O)C7O)C(O)C(O)C6O)C(O)C5O)CC[C@]34C)C2(C)C)C(O)C(O)C1OC1OCC(OC2OCC(O)C(O)C2O)C(O)C1O (some centres not stated),outcome,[1],inactive [at 9.29 µM]
same,outcome,[2],inactive [at 9.29 µM]
C[C@@H]1O[C@@H](O[C@H]2[C@@H](OC(=O)[C@]34CCC(C)(C)CC3C3=CCC5[C@@]6(C)C[C@H](O)[C@H](O[C@@H]7O[C@H](C(=O)O)[C@@H](O)[C@H](O)[C@H]7O)[C@@](C)(C(=O)O)C6CC[C@@]5(C)[C@]3(C)CC4)OC[C@H](O)[C@@H]2O)[C@H](O)[C@H](O)[C@H]1O[C@@H]1OC[C@@H](O)[C@H](O)[C@H]1O (some centres not stated),outcome,[1],inactive [at 9.29 µM]
same,"activity change, negative = cytotoxicity",[2],1.24% [at 9.29 µM]
COc1c(C)c(OCC(O)C(C)(C)O)cc2c1COC2=O (configuration not stated),Potency,[1],inactive
same,Potency,[2],inactive
CCC(C)/C=C(C)/C=C/c1cc2c(cn1)C(=O)C(C)(OC(C)=O)C(O)=C2Cl (configuration not stated),Potency,[1],inactive
same,Potency,[2],inactive
CC(C)(O[C@@H]1O[C@H](CO)[C@@H](O)[C@H](O)[C@H]1O)C(OC(=O)/C=C\c1ccc(O)cc1)C(=O)OCc1ccc(O[C@@H]2O[C@H](CO)[C@@H](O)[C@H](O)[C@H]2O)cc1 (some centres not stated),Potency,[1],inactive
same,Potency,[2],inactive
CC1CC(O)/C=C/C(O)C(O)CC(=O)Cc2c(Cl)c(O)cc(O)c2C(=O)O1 (configuration not stated),Potency,[1],inactive
same,Potency,[2],inactive
CC1OC(OC2C(O)C(OC3CCC4(C)C(CCC5(C)C4CC=C4C6CC(C)(COC7OC(CO)C(O)C(O)C7O)CC(O)C6(C)CCC45C)C3(C)C)OC(C(=O)O)C2O)C(O)C(O)C1OC1OCC(O)C(O)C1O (configuration not stated),outcome,[1],inactive [at 9.29 µM]
same,"activity change, negative = cytotoxicity",[2],1.43% [at 9.29 µM]
